From the supplement of paper PMC10338343
± gives the standard deviation. The full ranking holds about 8,200 sequences; the median of “pre-steady-state target cleavage rate” is about 0.024, and the highest 2% start at about 1.3. The entries come from a sample that favours the highest values as a whole.

Tested on: MIWI (PIWIL1) piRISC loaded with L1MC piRNA (30 nt)
Test: pre-steady-state target cleavage rate (min^-1); MIWI and MILI are mouse PIWI proteins and EfPiwi is from a freshwater sponge; tags in brackets are library labels; higher = faster piRNA-guided slicing of the target
Conditions: guide: L1MC piRNA 5'p-UAACUAAAUACUAUGCAAGCUGUAGGUCCU
Summary of the method: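 Cleave-'n-Seq reactions paired 0.1 nM transcribed, DNA-blocked target RNA library with 1 nM active affinity-purified piRISC holding one synthetic guide, plus or minus 500 nM GTSF1 partner protein, in HEPES–potassium acetate buffer at 33 °C for 0–8 or 0–960 min. After sequencing of uncleaved targets and normalisation to depth and weakly complementary targets, the pre-steady-state cleavage rate was taken from a burst-and-steady-state fit. Three trials were pooled, and k3 was capped at 0.0001 min^-1.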

[1] = auxiliary factor: 500 nM mouse GTSF1
[2] = auxiliary factor: none (no GTSF1)

Sequence | pre-steady-state target cleavage rate [1] | pre-steady-state target cleavage rate [2]
UCCUCCUACAGCUUGCAUAGUAUUUAGAUUA | 0.342 ± 0.031 | 0.0121 ± 0.0024
UCGACCUACAGCUUGGUUAGUAUUUACAAA | 0.0826 ± 0.02 | 
UCCUGGUACAGUUUGCAUAGUAUUUAGUUA | 0.706 ± 0.044 | 0.0392 ± 0.0063
UCCUCCUACAGCUUGCUAGUAUUUAGUUA | 0.0615 ± 0.017 | 
UGGACCAACAGCAUGCAUAGUAUUUAGUUA | 1.24 ± 0.046 | 0.0449 ± 0.01
UGGACCUACAGCUACCAUAGUAUUUAGUUA | 0.493 ± 0.043 | 0.00241 ± 0.0021
UCCUGGUUCAGCUAGCAUAGUAUUUAGUUA | 0.872 ± 0.045 | 0.0169 ± 0.004
UGGACCUACAGCUUGCAAAGUAUAUAGUUA | 0.895 ± 0.057 | 0.0204 ± 0.0062
UGGACCUACAGCUUGCAUAGUAUUUAGUAA | 1.11 ± 0.064 | 0.0627 ± 0.014
UCCUGGAUGUGCUUGCAUAGUAUAAAGUAA | 0.00523 ± 0.0043 | 
UCCUGCUUACAGCUUGCAUAGUAUUUAGUUA | 1.48 ± 0.13 | 0.0826 ± 0.02
AGGACGUACAGCUUGCAUAGUAUUUAGUUA | 1.19 ± 0.048 | 0.0866 ± 0.014
UCGACCUACUAGCUUGCAUAGUAUUUAGUUA | 0.784 ± 0.042 | 0.0512 ± 0.01
UCGACCUACAGCUUGCAAAGUAUAUAGUUA | 0.855 ± 0.055 | 0.0157 ± 0.0033
UGGUCGUACAGCUUGCAUAGUAUUUAGUUA | 1.33 ± 0.056 | 0.073 ± 0.0095
UCCUCCUACAGCUUGCAUAGUAUCUUAGUUA | 0.96 ± 0.045 | 0.016 ± 0.0044
AGGACCUACAGCUAGCAUAGUAUUUAGAAA | 0.571 ± 0.066 | 0.00411 ± 0.0025
UCCACCUACAGCUUGCAAUCUAUUUAGUUA | 0.194 ± 0.018 | 
UCGACCUACAGCUUGACAUAGUAUUUAGUUA | 0.952 ± 0.072 | 0.00438 ± 0.0026
UCCACCUAGUGCUUGCAUAGUAUUUUCAAA | 0.0568 ± 0.012 | 
UGGACCUACAGCUUGCAUAGUAUUAGUUA | 0.172 ± 0.032 | 0.00299 ± 0.0019

Sequence | pre-steady-state target cleavage rate [1] | pre-steady-state target cleavage rate [2]
UCCACGAACAGCUUGCAUAGUAUUUAGAAA | 0.328 ± 0.039 | 0.00702 ± 0.0022
UGGACCAUCAGCUUGCAUAGUAUUUAGUUA | 1.44 ± 0.056 | 0.101 ± 0.019
UCGACCUACACCUUGGAUAGUAUUUAGUUA | 0.854 ± 0.076 | 0.0364 ± 0.0044
UCGACCUACAGCUUAGCAUAGUAUUUAGUUA | 1.59 ± 0.058 | 0.0251 ± 0.0054
UCCUGGAACAGCUUGGAUAGUAAUUAGUUA | 0.565 ± 0.055 | 0.0197 ± 0.0059
UCCUGCUACAGCUUGCUUAGUAUUUUCAAA | 0.11 ± 0.028 | 
UGGACGAACAGCUUGCAUAGUAUUUAGUUA | 1.17 ± 0.036 | 0.0856 ± 0.015
UCCUGCUACAGCUUGCAUAGUAAUUUCAAA | 0.278 ± 0.074 | 
AGGACCUACAGCUUGCAUAGUAUAUAGUUA | 0.884 ± 0.066 | 0.0667 ± 0.017
UCCUGGAACAGCUGGCAUAGUAUUUAGUUA | 0.759 ± 0.038 | 0.0271 ± 0.0057
UGGACCUUCAGGUUGCAUAGUAUUUAGUUA | 1.14 ± 0.099 | 0.0476 ± 0.01
UGAACCUACAGCUUGCAUAGUAUUUAGUUA | 1.63 ± 0.068 | 0.0751 ± 0.015
UCCUGCUACAGCUUGCAUAGUAUUUUGUAA | 0.274 ± 0.043 | 0.009 ± 0.0031
UCGACGUACAGCUUGCAUAGUAUUUAGUAA | 1.01 ± 0.062 | 0.0599 ± 0.011
UCCUCCUACUGCUAGCAUAGUAUUUAGUUA | 0.871 ± 0.033 | 0.0164 ± 0.0031
UGGACCUACAGCUAUGCAUAGUAUUUAGUUA | 1.24 ± 0.11 | 0.0371 ± 0.0083
UCCUCCUACAGCAUGCAUAGUAUAUAGUUA | 0.786 ± 0.042 | 0.00795 ± 0.0022
UCCACCAAGAGCUUGCAUAGUAUUUAGUUA | 0.884 ± 0.095 | 0.0363 ± 0.0078
UCCUGGUACAGCUUGCAUAGUAUUCUAGUUA | 0.442 ± 0.092 | 0.00651 ± 0.0028
AGGACCUACAGGAAGCAUAGUAUUUUCAAA | 0.132 ± 0.024 | 
UCCUGCAACAGCUUGCAUAGAAUUUAGUUA | 0.492 ± 0.048 | 0.0261 ± 0.0079

Sequence | pre-steady-state target cleavage rate [1] | pre-steady-state target cleavage rate [2]
UGGACGUUCAGCUUGCAUAGUAUUUAGUUA | 1.37 ± 0.052 | 0.0691 ± 0.012
UCCACCUACAGCAAGCAUAGUAUUUAGUAA | 0.507 ± 0.042 | 
UCGACCUACAGCUUGCAUUAGUAUUUAGUUA | 0.264 ± 0.082 | 
UCCACCUCAGCUUGCAUAGUAUUUAGUUA | 0.878 ± 0.07 | 0.0436 ± 0.0088
UCCUCCUACAGCUUGCAUAAUAUUUAGUUA | 0.52 ± 0.03 | 0.0234 ± 0.0044
UCCAGCUACAGCUUGGAUAGUAUUUAGUUA | 1.31 ± 0.12 | 0.0456 ± 0.0069
UGGACCUACAGCUUGGAUAGUAUUUAGUAA | 0.851 ± 0.062 | 0.0355 ± 0.006
UCCUGGAUCAGCAUGCAUAGUAUUUUGUUA | 0.517 ± 0.03 | 0.00866 ± 0.003
AGGACCUUCAGCUUGCUUAGUAUUUAGUUA | 1.44 ± 0.055 | 0.0546 ± 0.01
AGGAACUACAGCUUGCAUAGUAUUUAGUUA | 1.3 ± 0.041 | 0.0918 ± 0.016
UGCACCUACUGCUUGCAUAGUAUUUAGUUA | 1.16 ± 0.097 | 0.0725 ± 0.014
UCCUCCUUCAGCUAGCAUAGUAUUUAGUUA | 0.78 ± 0.032 | 0.0147 ± 0.0034
UGGACCUACGCUUGCAUAGUAUUUAGUUA | 1.4 ± 0.081 | 0.046 ± 0.008
UCGUGCUACAGCUUGCAUAGUAUUUAGUAA | 0.926 ± 0.053 | 0.0286 ± 0.0054
UCGACCUACAGCUUGCAUAGUAUUCUAGUUA | 0.882 ± 0.094 | 0.0316 ± 0.0072
UGGACGUACAGCUUGCAUAGUUUUUAGUUA | 0.35 ± 0.015 | 0.0389 ± 0.0097
UCCUGGUACAGCUUGCAUAGUUUAUAGUUA | 0.0594 ± 0.017 | 0.0135 ± 0.004
UGGACCUACAGCUCGCAUAGUAUUUAGUUA | 1.54 ± 0.096 | 0.0604 ± 0.0083
UCCUGCUACAGCUUGCAUAGUAUUUAGUUUA | 1.17 ± 0.077 | 0.0574 ± 0.012
UGGACUCUACAGCUUGCAUAGUAUUUAGUUA | 1.4 ± 0.066 | 0.0856 ± 0.017
